# The full list was thinned out, with the strongest signals kept by preference.
# Legend:
# Test in all cases: glycan array binding signal (z-score within array); higher = stronger binding
# Conditions in all cases: glycan notation: IUPAC condensed, linker removed
# Fuc(a1-2)Gal = target: Fuc(a1-2)Gal
# Procedure, shortened: (§1)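 Columns mapping to the same glycan were averaged after glycan names were converted to IUPAC-condensed notation. The data come from 3228 arrays in the Consortium for Functional Glycomics database, limited to those with an available protein sequence. Binding is reported as a within-array Z-score averaged across arrays of one protein sequence and across linkers.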
# [1] = target: Fuc(a1-2)Gal(b1-3)GlcNAc(b1-2)Man(a1-3)[Fuc(a1-2)Gal(b1-3)GlcNAc(b1-2)Man(a1-6)]Man(b1-4)GlcNAc(b1-4)GlcNAc
# Procedure, shortened: as §1
# [2] = target: Fuc(a1-2)Gal(b1-4)[Fuc(a1-3)]GlcNAc(b1-2)[Fuc(a1-2)Gal(b1-4)[Fuc(a1-3)]GlcNAc(b1-4)]Man(a1-3)[Fuc(a1-2)Gal(b1-4)[Fuc(a1-3)]GlcNAc(b1-2)Man(a1-6)]Man(b1-4)GlcNAc(b1-4)GlcNAc
# Procedure, shortened: as §1
# [3] = target: Fuc(a1-2)[Gal(a1-3)]Gal(b1-3)GlcNAc(b1-2)Man(a1-3)[Fuc(a1-2)[Gal(a1-3)]Gal(b1-3)GlcNAc(b1-2)Man(a1-6)]Man(b1-4)GlcNAc(b1-4)GlcNAc
# Procedure, shortened: as §1
# [4] = target: Fuc(a1-2)[Gal(a1-3)]Gal(b1-3)GlcNAc(b1-2)Man(a1-3)[Fuc(a1-2)[Gal(a1-3)]Gal(b1-3)GlcNAc(b1-2)Man(a1-6)]Man(b1-4)GlcNAc(b1-4)[Fuc(a1-6)]GlcNAc
# Procedure, shortened: as §1
# [5] = target: Fuc(a1-2)[Gal(a1-3)]Gal(b1-3)GlcNAc(b1-3)GalNAc
# Procedure, shortened: as §1
# [6] = target: Fuc(a1-2)[Gal(a1-3)]Gal(b1-4)GlcNAc
# Procedure, shortened: as §1
# [7] = target: Fuc(a1-2)[Gal(a1-3)]Gal(b1-4)[Fuc(a1-3)]GlcNAc(b1-3)GalNAc
# Procedure, shortened: as §1
# [8] = target: Fuc(a1-2)[GalNAc(a1-3)]Gal(b1-3)GalNAc(a1-3)[Fuc(a1-2)]Gal(b1-4)GlcNAc
# Procedure, shortened: as §1
# [9] = target: Gal(a1-3)Gal(b1-4)GlcNAc(b1-2)Man
# Procedure, shortened: as §1
# [10] = target: Gal(a1-3)[Gal(a1-4)]Gal(b1-4)GlcNAc
# Procedure, shortened: as §1
# Gal(a1-6)Glc = target: Gal(a1-6)Glc
# Procedure, shortened: as §1
# Gal(b1-3)GalNAc(b1-3)Gal = target: Gal(b1-3)GalNAc(b1-3)Gal
# Procedure, shortened: as §1
# Gal(b1-3)GlcNAc = target: Gal(b1-3)GlcNAc
# Procedure, shortened: as §1
# [11] = target: Gal(b1-3)[Fuc(a1-4)]GlcNAc(b1-3)Gal(b1-4)[Fuc(a1-3)]GlcNAc
# Procedure, shortened: as §1
# [12] = target: Gal(b1-3)[Fuc(a1-4)]GlcNAc(b1-6)GalNAc
# Procedure, shortened: as §1
# [13] = target: Gal(b1-3)[Neu5Ac(a2-6)]GlcNAc(b1-4)Gal(b1-4)Glc
# Procedure, shortened: as §1
# Gal(b1-4)Glc = target: Gal(b1-4)Glc
# Procedure, shortened: as §1
# [14] = target: Gal(b1-4)GlcNAc(b1-2)Man(a1-3)[Gal(b1-4)GlcNAc(b1-2)Man(a1-6)][Gal(b1-4)GlcNAc(b1-4)]Man(b1-4)GlcNAc(b1-4)[Fuc(a1-6)]GlcNAc
# Procedure, shortened: as §1
# [15] = target: Gal(b1-4)GlcNAc(b1-2)[Gal(b1-4)GlcNAc(b1-6)]Man(a1-6)[Gal(b1-4)GlcNAc(b1-2)Man(a1-3)]Man(b1-4)GlcNAc(b1-4)GlcNAc
# Procedure, shortened: as §1
# [16] = target: Gal(b1-4)GlcNAc(b1-3)Gal(b1-4)Glc
# Procedure, shortened: as §1
# [17] = target: Gal(b1-4)GlcNAc(b1-3)Gal(b1-4)GlcNAc(b1-3)Gal(b1-4)GlcNAc(b1-2)Man(a1-3)[Gal(b1-4)GlcNAc(b1-3)Gal(b1-4)GlcNAc(b1-3)Gal(b1-4)GlcNAc(b1-2)Man(a1-6)]Man(b1-4)GlcNAc(b1-4)[Fuc(a1-6)]GlcNAc
# Procedure, shortened: as §1
# [18] = target: Gal(b1-4)GlcNAc(b1-3)Gal(b1-4)GlcNAc(b1-3)GalNAc
# Procedure, shortened: as §1
# [19] = target: Gal(b1-4)GlcNAc(b1-3)GalNAc
# Procedure, shortened: as §1
# Gal3S(b1-3)GalNAc = target: Gal3S(b1-3)GalNAc
# Procedure, shortened: as §1
binder,measurement,setting,value
"CcfD (Bacteroides fragilis), Q5L9G4 (protein) MKKQNSIYTLLIALLCFVSSCDYLGVSDQLAGGLQNTEQVFDNVSYTKRWYANVFAGIPDYSGINSVNVGAFKNPWTGMCDELVVGYGNSSKYNNSDRNAANMGFHRYGDCYKYIRQANIFLQKAHPIMTTGTQGDQLLEDELTQMKANVRFMRAFYHYLLFEQYGPIILVKDKIYNATEDQDVPRNTVDEVIEYIDSELTAVASELTQEPIFEDKDYRAWPTKGVALAVRAKLWLYAASPLLNGGYREALSVTNPDGTRLFPDYDAGKWEKALAACKDFIDYAEAGRYELYKEYKDDNGAVIDPDKSVYNLFQKYTHEIIWATANNDWGGMNGDAFDRRIAPRCEKNGLGSTGVTQELVDAFYMKDGFPVSATAYLPQSTLYQEEGYGTYKDQNDNFSKKYTNVTVSNRYLNREPRFYNTVFFNGRQWPVSCNQVLFYNGGNSGVQEGQATLTGYMLFKRFNRSVSLTNPGVASQFRPSIIFRLADFYLMYAEAANEVNPNDARVLKYLNLVRERAGLPDIETLNPAIRGNQELQRAAIQRERQIELATEGQRYFDVRRWMIADKNGEGRQNGYVHGMNVRGESNDKEDFNRIVEASQIVFNRKMYLYPMPDSEMRKTKNLVQNPGW",glycan array binding signal (z-score),Fuc(a1-2)Gal,0.811
same,glycan array binding signal (z-score),[1],5.05
same,glycan array binding signal (z-score),[2],3.75
same,glycan array binding signal (z-score),[3],2.68
same,glycan array binding signal (z-score),[4],0.2
same,glycan array binding signal (z-score),[5],0.095
same,glycan array binding signal (z-score),[6],0.056
same,glycan array binding signal (z-score),[7],0.64
same,glycan array binding signal (z-score),[8],2.62
same,glycan array binding signal (z-score),[9],-0.588
same,glycan array binding signal (z-score),[10],-1.43
same,glycan array binding signal (z-score),Gal(a1-6)Glc,-0.384
same,glycan array binding signal (z-score),Gal(b1-3)GalNAc(b1-3)Gal,-0.456
same,glycan array binding signal (z-score),Gal(b1-3)GlcNAc,0.42
same,glycan array binding signal (z-score),[11],2.86
same,glycan array binding signal (z-score),[12],-0.036
same,glycan array binding signal (z-score),[13],0.607
same,glycan array binding signal (z-score),Gal(b1-4)Glc,-0.056
same,glycan array binding signal (z-score),[14],3.04
same,glycan array binding signal (z-score),[15],-0.896
same,glycan array binding signal (z-score),[16],0.627
same,glycan array binding signal (z-score),[17],1.57
same,glycan array binding signal (z-score),[18],0.43
same,glycan array binding signal (z-score),[19],-0.998
same,glycan array binding signal (z-score),Gal3S(b1-3)GalNAc,0.942
